Laboratory results from PubChem BioAssay (Tox21).
Where “and” joins values, the source holds several entries; their conditions need not be identical. Equal values may be shown once. Results filed as inconclusive are left out. Calls of active or inactive are those of the source. Unless noted, calls follow the shape of the dose curve; as a rule, active = well fitted curve in the direction sought with a large enough effect in the repeat runs; inconclusive = weak or mixed curves; inactive = no such curve, though single readings can be large; an effect the other way counts as inactive or inconclusive.

Experiments:
[1] = qHTS assay to identify small molecule antagonists of the glucocorticoid receptor (GR) signaling pathway - cell viability counter screen (AID 720693); also: nearly all actives have a fitted effect of over 55% in size
[2] = qHTS assay for identifying genotoxic compounds that show differential cytotoxicity against isogenic chicken DT40 cell lines with known DNA damage response pathways - wild type cell line (AID 743012); also: nearly all actives have a fitted effect of over 60% in size; also: potency is read from the fitted curve at half-maximal effect
Summary of the method: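 Quantitative HTS on parental DT40 cells: 40 h compound treatment at 37 C/5% CO2, with viability then determined by CellTiter-Glo luminescence. Values serve as the DNA repair-proficient reference for differential cytotoxicity.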

[3] = qHTS assay for identifying genotoxic compounds that show differential cytotoxicity against isogenic chicken DT40 cell lines with known DNA damage response pathways - Rev3 mutant cell line (AID 743014); also: nearly all actives have a fitted effect of over 55% in size; also: potency is read from the fitted curve at half-maximal effect
[4] = qHTS assay for identifying genotoxic compounds that show differential cytotoxicity against isogenic chicken DT40 cell lines with known DNA damage response pathways - Rad54/Ku70 mutant cell line (AID 743015); also: nearly all actives have a fitted effect of over 60% in size; also: potency is read from the fitted curve at half-maximal effect
[5] = qHTS assay to identify small molecule antagonists of the androgen receptor (AR) signaling pathway - cell viability counter screen (AID 743033; also: nearly all actives have a fitted effect of over 45% in size; also: potency is read from the fitted curve at half-maximal effect)
[6] = target: Androgen receptor (Homo sapiens) (UniProt P10275); experiment: qHTS assay to identify small molecule antagonists of the androgen receptor (AR) signaling pathway (AID 743035; active = well fitted inhibition curve with a large enough effect in the signal ratio in the repeat runs, not every such curve was filed as active; the % refers to the signal ratio; also: potency is read from the fitted curve at half-maximal effect)
Summary of the method: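 Cell line: GeneBLAzer AR-UAS-bla GripTite (HEK293). Stimulus: R1881 added after compound. Exposure: 16 h, 37C, 5% CO2. Readout: LiveBLAzer B/G FRET fluorescence after 2 h at room temperature.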

[7] = target: Androgen receptor (Homo sapiens) (UniProt P10275); experiment: qHTS assay to identify small molecule agonists of the androgen receptor (AR) signaling pathway using the MDA cell line (AID 743040; also: nearly all actives have a fitted effect of over 20% in size)
Summary of the method: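 MDA-kb2 breast carcinoma cells stably carrying an MMTV-driven luciferase reporter (AR- and GR-responsive) were seeded and held 5 h at 37C, 0% CO2, then exposed to compounds in DMSO for 16 h. Luminescence was read 30 min after ONE-Glo addition.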

[8] = qHTS assay to identify small molecule antagonists of the androgen receptor (AR) signaling pathway using the MDA cell line - cell viability counter screen (AID 743041; also: nearly all actives have a fitted effect of over 45% in size; also: potency is read from the fitted curve at half-maximal effect)
Summary of the method: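 MDA-kb2 AR-luc human breast carcinoma cells (MMTV-luciferase, AR/GR responsive) were treated with compounds plus R1881 agonist for 16 h at 37 °C. Viability was read as CellTiter-Fluor fluorescence in the same wells as the reporter assay.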

[9] = test system: thyroid hormone receptor (rat, GH3 cells); experiment: qHTS assay to identify small molecule agonists of the thyroid receptor (TR) signaling pathway (AID 743066; calls by dose curve)
[10] = target: Estrogen receptor (Homo sapiens) (UniProt P03372); experiment: qHTS assay to identify small molecule antagonists of the estrogen receptor alpha (ER-alpha) signaling pathway (AID 743069; active = well fitted curve in the direction sought with a large enough effect in the signal ratio in the repeat runs, not every such curve was filed as active; the % refers to the signal ratio)
Summary of the method: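 HEK293 cells stably carrying an ER-alpha-UAS-bla beta-lactamase reporter were pre-cultured overnight in 2% charcoal-stripped FBS medium. Test compounds in DMSO were added together with 17beta-estradiol for 18 hr at 37C. Read-out was fluorescence after 2 hr with LiveBLAzer B/G FRET substrate at room temperature.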

[11] = qHTS assay to identify small molecule antagonists of the estrogen receptor alpha (ER-alpha) signaling pathway - cell viability counter screen (AID 743074; calls by dose curve; also: nearly all actives have a fitted effect of over 45% in size)
[12] = target: Estrogen receptor (Homo sapiens) (UniProt P03372); experiment: qHTS assay to identify small molecule agonists of the estrogen receptor alpha (ER-alpha) signaling pathway (AID 743075; calls by dose curve)
[13] = target: Estrogen receptor (Homo sapiens) (UniProt P03372); experiment: qHTS assay to identify small molecule agonists of the estrogen receptor alpha (ER-alpha) signaling pathway using the BG1 cell line (AID 743079); settings: BG1Luc4E2 cells, ERE-luciferase agonist, 22 h; activation: at 70.3 µM (top of the series); also: nearly all actives have a fitted effect of over 20% in size; also: potency is read from the fitted curve at half-maximal effect
[14] = qHTS assay to identify small molecule antagonists of the estrogen receptor alpha (ER-alpha) signaling pathway using the BG1 cell line (AID 743080; calls by dose curve; also: nearly all actives have a fitted effect of over 25% in size)
Summary of the method: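 Antagonist mode: compounds in DMSO were pinned onto BG1-Luc-4E2 cells alongside 17beta-estradiol agonist, incubated 21.5 h, and ERE-driven luciferase measured with ONE-Glo. Cytotoxicity was multiplexed using CellTiter-Fluor fluorescence.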

[15] = qHTS assay to identify small molecule antagonists of the estrogen receptor alpha (ER-alpha) signaling pathway using the BG1 cell line - cell viability counter screen (AID 743081);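 also: compound given together with 17beta-estradiol as the ER stimulus; nearly all actives have a fitted effect of over 45% in size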; also: potency is read from the fitted curve at half-maximal effect
[16] = target: Aromatase (Homo sapiens) (UniProt P11511); experiment: qHTS assay to identify aromatase inhibitors (AID 743083); also: nearly all actives have a fitted effect of over 55% in size; also: potency is read from the fitted curve at half-maximal effect
[17] = qHTS assay to identify small molecule antagonists of the thyroid receptor (TR) signaling pathway - cell viability counter screen (AID 743064); also: nearly all actives have a fitted effect of over 50% in size; also: potency is read from the fitted curve at half-maximal effect
Summary of the method: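 Fluorescence from CellTiter-Fluor, added after 23.5 h exposure at 37 °C, reported viability of GH3.TRE-Luc cells co-treated with compound and 1 nM T3. Measured in the same wells as the luciferase TR readout.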

[18] = qHTS assay to identify small molecule antagonists of the thyroid receptor (TR) signaling pathway (AID 743065); also: nearly all actives have a fitted effect of over 55% in size; also: potency is read from the fitted curve at half-maximal effect
Summary of the method: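 GH3.TRE-Luc rat pituitary cells carrying two TR response elements driving luciferase were plated for 4 h, given compound plus 1 nM T3 (final), and incubated 23.5 h at 37 C. ONE-Glo luminescence measured reporter inhibition; CellTiter-Fluor fluorescence tracked cytotoxicity.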

[19] = target: Androgen receptor (Homo sapiens) (UniProt P10275); experiment: qHTS assay to identify small molecule agonists of the androgen receptor (AR) signaling pathway (AID 743036; active = well fitted activation curve with a large enough effect in the signal ratio in the repeat runs, with a control signal flat, not every such curve was filed as active; the % refers to the signal ratio)
Summary of the method: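 Fluorescence from a beta-lactamase FRET substrate served as read-out in AR-UAS-bla GripTite HEK293 cells. Cells were treated with DMSO-dissolved compounds for 16 h at 37C, then with LiveBLAzer B/G substrate for 2 h at room temperature.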

[20] = target: Androgen receptor (Homo sapiens) (UniProt P10275); experiment: qHTS assay to identify small molecule antagonists of the androgen receptor (AR) signaling pathway using the MDA cell line (AID 743042; also: nearly all actives have a fitted effect of over 55% in size)
Summary of the method: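 MDA-kb2 cells (human breast carcinoma, stably carrying an MMTV-luciferase reporter responsive to AR and GR) were plated at 3,000 cells/well and preincubated 5 hr at 37C, then given compound plus R1881 agonist for 16 h. ONE-Glo luminescence was read.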
% is scaled to controls: 0 for no effect and ±100 for the full control effect.

Androgen receptor (Homo sapiens), sequence (P10275 whole entry, looked up): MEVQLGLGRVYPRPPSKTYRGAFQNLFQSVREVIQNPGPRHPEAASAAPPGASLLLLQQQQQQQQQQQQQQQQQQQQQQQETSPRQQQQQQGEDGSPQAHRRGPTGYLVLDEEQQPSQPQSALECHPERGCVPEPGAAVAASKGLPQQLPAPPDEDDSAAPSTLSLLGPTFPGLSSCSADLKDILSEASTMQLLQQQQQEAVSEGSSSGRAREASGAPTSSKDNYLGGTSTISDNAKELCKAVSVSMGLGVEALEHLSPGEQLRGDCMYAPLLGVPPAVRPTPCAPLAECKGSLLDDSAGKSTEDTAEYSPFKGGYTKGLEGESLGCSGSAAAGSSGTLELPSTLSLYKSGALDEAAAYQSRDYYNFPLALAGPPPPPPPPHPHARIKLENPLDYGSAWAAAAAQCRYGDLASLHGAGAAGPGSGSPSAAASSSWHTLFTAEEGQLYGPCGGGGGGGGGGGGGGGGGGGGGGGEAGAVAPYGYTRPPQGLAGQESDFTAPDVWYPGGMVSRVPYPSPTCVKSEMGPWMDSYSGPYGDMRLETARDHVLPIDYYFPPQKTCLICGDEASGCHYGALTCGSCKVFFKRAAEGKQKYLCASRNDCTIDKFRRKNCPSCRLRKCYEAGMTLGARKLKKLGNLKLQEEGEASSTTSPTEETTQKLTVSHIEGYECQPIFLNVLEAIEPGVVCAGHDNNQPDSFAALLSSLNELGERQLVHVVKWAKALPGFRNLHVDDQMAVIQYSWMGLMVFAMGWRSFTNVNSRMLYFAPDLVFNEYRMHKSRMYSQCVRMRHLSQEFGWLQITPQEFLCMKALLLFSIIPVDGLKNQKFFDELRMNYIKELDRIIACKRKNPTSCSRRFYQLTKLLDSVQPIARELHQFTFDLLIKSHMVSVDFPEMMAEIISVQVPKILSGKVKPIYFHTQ
Aromatase (Homo sapiens), sequence (P11511 whole entry, looked up): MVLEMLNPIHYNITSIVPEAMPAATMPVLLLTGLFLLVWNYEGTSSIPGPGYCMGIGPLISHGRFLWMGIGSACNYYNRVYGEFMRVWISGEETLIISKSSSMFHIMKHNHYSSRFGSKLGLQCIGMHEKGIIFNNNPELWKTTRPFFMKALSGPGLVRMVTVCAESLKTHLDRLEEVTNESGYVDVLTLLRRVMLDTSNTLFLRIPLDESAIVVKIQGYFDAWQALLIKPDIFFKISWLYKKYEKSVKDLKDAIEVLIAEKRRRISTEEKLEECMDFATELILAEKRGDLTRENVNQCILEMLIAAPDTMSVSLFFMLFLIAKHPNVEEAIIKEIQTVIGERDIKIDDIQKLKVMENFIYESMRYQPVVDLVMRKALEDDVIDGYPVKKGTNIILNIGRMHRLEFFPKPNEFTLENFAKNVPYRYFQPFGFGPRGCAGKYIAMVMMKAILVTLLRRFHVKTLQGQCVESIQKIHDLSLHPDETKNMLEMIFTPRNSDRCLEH
Estrogen receptor (Homo sapiens), sequence (P03372 whole entry, looked up): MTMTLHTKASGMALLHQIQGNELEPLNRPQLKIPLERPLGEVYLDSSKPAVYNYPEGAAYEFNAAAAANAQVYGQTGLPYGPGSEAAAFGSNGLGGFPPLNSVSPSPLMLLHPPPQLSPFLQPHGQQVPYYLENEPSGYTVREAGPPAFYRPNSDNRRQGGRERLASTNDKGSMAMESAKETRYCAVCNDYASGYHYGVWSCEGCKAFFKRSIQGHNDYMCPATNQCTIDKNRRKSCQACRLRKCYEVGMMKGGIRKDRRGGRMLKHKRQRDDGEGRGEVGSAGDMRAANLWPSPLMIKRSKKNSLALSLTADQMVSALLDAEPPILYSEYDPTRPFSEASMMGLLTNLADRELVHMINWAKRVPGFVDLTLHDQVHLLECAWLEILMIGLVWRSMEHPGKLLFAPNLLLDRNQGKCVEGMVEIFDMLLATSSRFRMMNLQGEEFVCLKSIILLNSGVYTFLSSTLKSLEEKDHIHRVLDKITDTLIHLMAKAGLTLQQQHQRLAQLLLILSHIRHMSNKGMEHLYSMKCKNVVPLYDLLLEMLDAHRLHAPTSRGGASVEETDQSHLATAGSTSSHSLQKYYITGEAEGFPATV

CCCCCCCCCCCCCCC[C@H](O)[C@@H](N)CO
inactive: Potency [1] | Potency [2] | Potency [3] | Potency [4] | Potency [5] | Potency [6] | Potency [7] | Potency [8] | outcome [9] | Potency [10] | Potency [11] | Potency [12] | Potency [13] | Potency [14] | Potency [15] | Potency [16]

O=C(N/N=C/c1ccc([N+](=O)[O-])o1)c1ccc(O)cc1
inactive: Potency [1] | Potency [5] | Potency [7] | Potency [17] | outcome [9] | Potency [11] | Potency [12]
active: Potency [2] 4.52 µM | Potency [3] 4.03 µM | Potency [4] 4.52 µM | Potency [16] 10.1 µM

CN1C(=O)CC(C)(c2ccccc2)C1=O (stereo unspecified)
inactive: Potency [1] | Potency [2] | Potency [3] | Potency [4] | Potency [5] | Potency [8] | Potency [17] | Potency [18] | outcome [9] | Potency [10] | Potency [11] | Potency [12] | Potency [13] | Potency [14] | Potency [15] | Potency [16]

O=C(CCC1CCN(Cc2ccccc2)CC1)c1ccc2c(c1)NCCCC2
active: Potency [2] 2.37 µM | Potency [3] 2.98 µM | Potency [4] 8.41 µM | Potency [18] 11.9 µM
inactive: Potency [1] | Potency [5] | Potency [6] | Potency [19] | Potency [7] | outcome [9] | Potency [10] | Potency [12]

C=CCCCCCCCCCCCCCCCC
inactive: viability change, negative = cytotoxic [1] -0.145% [at 7.04 µM] | activity change, negative = cytotoxicity [2] -12.1% [at 8.52 µM] | activity, negative = cytotoxicity [3] 2.07% [at 8.53 µM] | activity change, negative = cytotoxicity [4] -0.283% [at 8.55 µM] | activity change, negative = cytotoxicity [5] 0.86% [at 7.04 µM] | viability change, negative = cytotoxic [8] -4.7% [at 8.47 µM] | activity change, negative = cytotoxic [17] -9.44% [at 8.44 µM] | activity, negative = inhibition [18] -26.3% [at 8.44 µM] | activation [9] -0.275% [at 8.08 µM] | activity, negative = inhibition [10] 10.1% [at 6.71 µM] | activity, negative = cytotoxicity [11] -5.03% [at 6.72 µM] | activation [12] -3.79% [at 6.71 µM] | activation [13] 4.88% [at 8.47 µM] | activity change, negative = inhibition [14] 2.27% [at 8.47 µM] | activity change, negative = cytotoxicity [15] 4.81% [at 8.47 µM] | activity, negative = inhibition [16] 12.3% [at 8.47 µM]

C=CC(=C)CCCC(C)(C)OC(C)=O
inactive: Potency [1] | Potency [2] | Potency [3] | Potency [4] | Potency [5] | Potency [6] | Potency [19] | Potency [7] | Potency [8] | Potency [20] | Potency [17] | Potency [18] | outcome [9] | Potency [11] | Potency [15] | Potency [16]

CCOC(=O)CC(=O)C(=O)OCC
inactive: Potency [1] | Potency [2] | Potency [3] | Potency [4] | Potency [5] | Potency [6] | Potency [19] | Potency [7] | Potency [18] | outcome [9] | Potency [10] | Potency [11] | Potency [12] | Potency [13] | Potency [14] | Potency [15] | Potency [16]

CCC(=O)OC/C=C/c1ccccc1
inactive: Potency [1] | Potency [2] | Potency [3] | Potency [4] | Potency [5] | Potency [8] | Potency [17] | Potency [18] | outcome [9] | Potency [10] | Potency [11] | Potency [12] | Potency [14] | Potency [15] | Potency [16]
active: Potency [13] 68.6 µM

CCCCCC=CCC=CCCCCCCCC(=O)OCC
inactive: Potency [1] | Potency [2] | Potency [3] | Potency [4] | Potency [5] | Potency [8] | Potency [17] | Potency [18] | outcome [9] | Potency [10] | Potency [11] | Potency [12] | Potency [13] | Potency [14] | Potency [15] | Potency [16]

COc1cc2c(N3CCN(C(=O)Nc4ccc(OC(C)C)cc4)CC3)ncnc2cc1OCCCN1CCCCC1
inactive: Potency [1] | Potency [6] | Potency [7] | Potency [10] | Potency [11] | Potency [13] | Potency [14] | Potency [16]
active: Potency [2] 6.68 µM | Potency [3] 7.5 µM | Potency [4] 5.96 µM | Potency [5] 6.01 µM | Potency [8] 33.5 µM | Potency [17] 11.9 µM | Potency [18] 13.3 µM

CC(CCc1ccc2c(c1)OCO2)NN (stereo unspecified)
inactive: Potency [1] | Potency [2] | Potency [3] | Potency [4] | Potency [5] | Potency [8] | Potency [17] | Potency [18] | outcome [9] | Potency [10] | Potency [12] | Potency [14] | Potency [15] | Potency [16]

COc1ccc(CCC(=O)c2c(O)cc(O[C@@H]3O[C@H](CO)[C@@H](O)[C@H](O)[C@H]3O[C@@H]3O[C@@H](C)[C@H](O)[C@@H](O)[C@H]3O)cc2O)cc1O
inactive: Potency [1] | Potency [2] | Potency [3] | Potency [4] | Potency [5] | Potency [6] | Potency [19] | Potency [7] | Potency [17] | Potency [18] | outcome [9] | Potency [10] | Potency [11] | Potency [12] | Potency [13] | Potency [14] | Potency [15] | Potency [16]

O=C(NCCCN1CCOCC1)c1ccc(Cl)cc1
inactive: Potency [1] | Potency [2] | Potency [3] | Potency [4] | Potency [5] | Potency [8] | Potency [17] | Potency [18] | outcome [9] | Potency [10] | Potency [11] | Potency [12] | Potency [13] | Potency [15] | Potency [16]

CC(C)(C)CC(C)(C)c1ccc(OCCO)cc1
active: Potency [2] 3.76 µM and 13.6 µM | Potency [3] 6.68 µM and 7.65 µM | Potency [4] 5.96 µM and 9.63 µM | Potency [5] 21.8 µM | Potency [6] 15.1 µM and 12.2 µM | Potency [17] 11.9 µM and 60.8 µM | Potency [15] 24.2 µM | Potency [16] 26.6 µM and 43 µM
inactive: Potency [1] | Potency [19] | Potency [7] | Potency [11] | Potency [12]

Nc1ccc(Cl)cc1[N+](=O)[O-]
inactive: Potency [1] | Potency [2] | Potency [3] | Potency [4] | Potency [5] | Potency [19] | Potency [7] | Potency [8] | Potency [18] | outcome [9] | Potency [10] | Potency [11] | Potency [12] | Potency [14] | Potency [15]
